Bioassay records: PubChem, The Scripps Research Institute Molecular Screening Center
hgDAF-12 ag – H. glycines DAF-12 receptor agonists, primary screen, cell-based, luminescence, HEK293, GAL4 fusion, UAS-luciferase | Nuclear hormone receptor DAF-12 (Heterodera glycines), GAL4 fusion | HEK293 GAL4-hgDAF12 UAS-luciferase reporter, agonist luminescence; normalized to butyrate control | activation, % at 6.8 µM | actives 1.8% (n = 370,000) | AID 687014, 2013;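 active = activation above a cutoff set at the mean of all screened compounds plus 3 SD, cut at about 10% in these data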;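 note: 0% = DMSO wells and 100% = sodium butyrate wells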
DAX1 inh-1 – DAX1 (NR0B1) inhibitors, primary screen, cell-based, HEK293, Gal4-DAX1, luciferase luminescence. Nuclear receptor subfamily 0 group B member 1 (Homo sapiens), P51843. HEK293 Gal4-DAX1 luciferase reporter. inhibition, % at 6.75 µM. actives 0.99% (n = 340,000). AID 504766, 2011;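 active = inhibition above the mean over all tested compounds plus 3 SD, cut at about 4.2% in these data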;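 note: 0% = DAX1-transfected cells with DMSO and 100% = empty-vector control cells with DMSO; inhibition shows as a rise in luminescence from relieved DAX1 repression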
Target sequence (P51843 207-470 limits assumed): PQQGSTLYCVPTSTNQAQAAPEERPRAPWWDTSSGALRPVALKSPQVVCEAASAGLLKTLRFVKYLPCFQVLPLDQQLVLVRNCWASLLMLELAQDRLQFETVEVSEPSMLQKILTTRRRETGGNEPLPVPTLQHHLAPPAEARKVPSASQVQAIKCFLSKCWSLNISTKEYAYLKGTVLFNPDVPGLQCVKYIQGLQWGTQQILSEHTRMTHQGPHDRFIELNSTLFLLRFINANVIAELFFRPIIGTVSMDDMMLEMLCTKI
hcDAF-12 act – H. contortus DAF-12 nuclear receptor activators, primary screen, cell-based, luminescence, HEK293, lit1-tk-luc reporter | HEK293 hcDAF-12 lit1-tk-luc reporter; 0% DMSO, 100% Δ7-dafachronic acid | activation, % at 6.8 µM | actives 1.4% (n = 370,000) | AID 652067, 2013;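 active = activation above the mean of all tested compounds plus 3 SD, cut at about 5.5% in these data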;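 note: 100% = response to 3 µM Δ7-dafachronic acid high control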
ssDAF-12 act – S. stercoralis DAF-12 nuclear receptor activators, primary screen, cell-based, luminescence, HEK293, GRIP1 co-expression, lit1-tk-luc | Nuclear hormone receptor DAF-12 (Strongyloides stercoralis) | HEK293 ssDAF-12/GRIP1 lit1-tk-luc reporter; % of 3 µM dafachronic acid response | activation, % at 6.8 µM | actives 1% (n = 370,000);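 active = activation above the mean over all tested compounds plus 3 SD, cut at about 0.9% in these data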;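 note: 0% = DMSO-only wells and 100% = 3 µM delta7-dafachronic acid wells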
DAX1 inh-2 – DAX1 (NR0B1) inhibitors on StAR promoter, primary screen, cell-based, luminescence, SF-1 (NR5A1), full-length DAX-1; AID 652010, 2013; inhibition, % at 6.8 µM; HEK293T StAR-luciferase reporter, SF-1/DAX-1 repression relief; actives 1.1% (n = 370,000);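 active = inhibition above the mean over all tested compounds plus 3 SD, cut at about 3.6% in these data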;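 note: 0% = DAX-1 cells with DMSO and 100% = cells lacking DAX-1 with DMSO; higher inhibition means more luminescence from relief of DAX-1 repression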
Active calls of the source: *; x = no result shown. Rows were chosen to be rich in hits. Some 4.1% of all compounds tested hit in one or more screens of this group.

SMILES	hgDAF-12 ag	DAX1 inh-1	hcDAF-12 act	ssDAF-12 act	DAX1 inh-2
COc1ccc(-c2ccc(SCC(=O)NC3CCCCC3)nn2)cc1	3	1	-1	-1	0
Cc1cc(C(=O)NNc2ccccc2F)no1	-1	7.2*	-1	-1	0
Cc1ccc2oc(-c3ccc(NC(=O)c4ccncc4)cc3O)nc2c1	12*	1	0	0	1
O=C(Nc1ccc(F)cc1)OCc1cn(Cc2ccc(F)c(F)c2)nn1	-3	x	-1	-1	1
COc1ccccc1CNS(=O)(=O)c1cccs1	-1	5.8*	0	0	-1
CN(C)C(=O)C1=NOC2(C1)C(=O)Nc1ccccc12 (configuration not stated)	3	x	-1	0	0
CCOC(=O)c1[nH]c(C)c(C(=O)Nc2ccc3c(c2)OCCO3)c1C	-2	-1	-3	-2	-1
S=C(NN=C(c1ccccc1)c1ccccn1)N(Cc1ccccn1)Cc1ccccn1	-9	-5	-4	-2	-7
Oc1cc2c(cc1CN1CCc3ccccc3C1)OCO2	1	0	0	0	-1
CCCCN(C)S(=O)(=O)c1ccc2[nH]c(=O)oc2c1	0	x	-2	-1	0
Nc1ncnc2c1ncn2[C@@H]1O[C@H](C(=O)N[C@@H](CCc2ccccc2)C(=O)N2CCN(C(=O)N3CCOCC3)CC2)[C@@H](O)[C@H]1O	-3	x	0	-1	1
Cc1cc(NS(=O)(=O)c2ccc(NC(=O)/C=C/c3ccc(Br)cc3)cc2)no1	0	0	-1	-1	4.5*
COc1cc(C(C[N+](=O)[O-])c2c(C)[nH]c3ccccc23)cc(OC)c1OC (configuration not stated)	-1	0	2	0	0
O=C(O)C1CCN(C(=O)c2ccccc2N2C(=O)[C@@H]3Cc4c([nH]c5ccccc45)C(c4cccc(Cl)c4)N3C2=O)CC1 (some centres not stated)	3	2	5.6*	1.0*	-1
O=C(NC1CCCCC1)c1ccc([N+](=O)[O-])cc1	6	1	1	1	3.7*
O=S1(=O)CC=C(CSC(=S)NC2CCS(=O)(=O)C2)C1 (configuration not stated)	4	4.3*	-1	0	0
Cc1ccc(Cn2cc(CN(C(C)(C)C)S(=O)(=O)c3ccccc3Br)nn2)cc1	5	x	2	-1	-1
COC(=O)C1C(=O)c2c([nH]c(C(=O)OC3CCCC3)c2C)CC1C (configuration not stated)	9	2	6.0*	0	3
Cc1ccc(NC(=O)C2CC3CCC2C3)cc1 (configuration not stated)	7	x	-1	0	x
N#C/C(Cn1c[n+](NC(=O)Nc2ccccc2)cn1)=N/O	3	4.7*	-1	-1	0
COc1c(O)ccc(/C=N\NC(=O)c2ccc3c(c2)OCO3)c1[N+](=O)[O-]	1	5.5*	-1	-1	0
O=C(NCc1ccccc1)c1cccc(COc2cc(Cl)ccc2Cl)c1	11*	0	0	0	0
COCc1cc(=O)n2c([nH]c3ccccc32)c1C#N	3	0	0	1.2*	0
COc1ccccc1OCC(=O)Nc1ccc(S(=O)(=O)Nc2cc(C)on2)cc1	-1	1	5	1.2*	0
COCc1cn([C@H]2C[C@@H]3O[C@H](CO)CC[C@@H]3O[C@@H]2CCc2ccc(-c3ccc(OC)cc3)cc2)nn1	-3	x	-1	-2	-2
SMILES	hgDAF-12 ag	DAX1 inh-1	hcDAF-12 act	ssDAF-12 act	DAX1 inh-2
COc1ccc2oc(-c3ccc(C)c(NC(=O)c4ccc(N5CCOCC5)c([N+](=O)[O-])c4)c3)nc2c1	11*	1	3	0	2
Cc1ccc(C(=O)NC(=S)Nc2ccccc2N2CCCC2)cc1[N+](=O)[O-]	-1	1	1	1.4*	-1
O=S1(=O)c2ccc(Br)cc2OC2CCCN1C2 (configuration not stated)	1	x	-2	-1	-1
c1ccc(Cn2ccc3ccc(-c4ccc5ccn(Cc6cccc(Oc7ccccc7)c6)c5c4)cc32)cc1	0	x	0	-1	0
CCCc1nc2ccc(Br)cn2c1Cc1ccccc1	0	x	-1	-1	0
Oc1ccc(-c2csc(Nc3cccc4ccccc34)n2)cc1O	4	2	1	2.1*	0
